From PubChem BioAssay AID1417 (Emory University Molecular Libraries Screening Center, 2008)
Screen size: about 1,100 compounds; about 880 (80%) were called active. The set was probably picked from earlier hits. This is one part of the list. Potency and affinity values are given separately. Unmarked numbers belong to inactive results. No rule for the calls is given here.

biological target: Induced myeloid leukemia cell differentiation protein Mcl-1 (Homo sapiens) (UniProt Q07820); test: Mcl-1 Noxa peptide disruption concentration-response – biochemical, TR-FRET, dose response (AID 1417); conditions: Mcl-1/Noxa peptide interaction, cell-free TR-FRET (terbium/rhodamine), 2 h; at 54 µM (top of the series);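 also: 100% = protein plus peptide without compound and 0% = peptide alone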
Sequence (Q07820 whole entry, looked up): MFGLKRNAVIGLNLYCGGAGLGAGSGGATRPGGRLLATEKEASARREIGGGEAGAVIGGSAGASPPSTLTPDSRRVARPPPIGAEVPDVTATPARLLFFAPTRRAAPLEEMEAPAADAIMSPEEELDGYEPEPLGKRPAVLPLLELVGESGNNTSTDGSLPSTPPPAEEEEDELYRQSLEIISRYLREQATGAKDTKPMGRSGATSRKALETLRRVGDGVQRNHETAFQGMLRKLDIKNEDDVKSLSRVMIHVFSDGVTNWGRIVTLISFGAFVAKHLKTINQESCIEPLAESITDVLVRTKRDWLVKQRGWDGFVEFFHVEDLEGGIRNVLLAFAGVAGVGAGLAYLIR

Q: `COc1ccccc1C1NC=C([N+](=O)[O-])C=C1[N+](=O)[O-]` (stereo not drawn) was tested. Which percent of control (lower = inhibition) did it give?
A: 111%

Q: How did the percent of control (lower = inhibition) turn out when `CC1CCCCC1NC(=O)c1ccc2c(c1)[nH]c(=O)n2C1CCCC1` (stereo not drawn) was run?
A: 86.3%

Q: With `CN(C)c1ccc(NC(=O)Nc2cccc(Cl)c2)cc1` as the molecule, how does the percent of control (lower = inhibition) read?
A: 49.6% (active)

Q: For `CCN1C(=O)/C(=C2/Sc3ccc(OC)cc3N2C)SC1=Nc1cccc(O)c1`, which percent of control (lower = inhibition) is on record?
A: 54.8%

Q: With `N=C1/C(=C\c2ccc(-c3ccc(C(=O)O)cc3)o2)C(=O)N=C2SC=C(c3ccccc3)N12` as the molecule, how does the percent of control (lower = inhibition) read?
A: -1.95% (active)

Q: Which percent of control (lower = inhibition) does the source give for `Cn1c(=O)c2c(nc(NCc3ccco3)n2CC(O)COc2ccccc2)n(C)c1=O` (stereo not drawn) here?
A: 81.3%

Q: With `c1ccc(Nc2cccc(Nc3ccccc3)c2)cc1` as the molecule, how does the percent of control (lower = inhibition) read?
A: 60.5%

Q: For `CN(C)c1ccc(NC(=O)/C=C/c2c(Cl)cccc2Cl)cc1`, which percent of control (lower = inhibition) is on record?
A: 80.1%
